Source: PubChem BioAssay (NCI)
The panel holds about 83,000 compounds, 20% with a hit somewhere; the sample as a whole holds those more often.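 Step 1: grow cells in 96-well plates. Step 2: add test compound at a single concentration. Step 3: incubate 48 h. Step 4: record percent growth.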 Calls of active or inactive are those of the source. The calls were made as follows: active = growth percent below 10; inactive = the rest.

Tested on: MOLT-4 leukemia
Assay: NCI-60 one-dose screen, 48 h (100 = growth as untreated, 0 = no growth, -100 = all killed)
Details: 10 µM unless noted

SMILES | growth
CCN(CC)CCOc1ccccc1-n1c(C)ccc1-c1ccccc1 | -35.2% (active)
Cn1cc(-c2csc(-c3c[nH]c4ncccc34)n2)c2cc(Br)cnc21 | 76.2% (inactive)
COc1ccc(/C=C2\NC(=S)NC2=O)cc1 | 110% (inactive)
Nc1ccccc1-c1ccc([N+](=O)[O-])cc1 | 30.5% (inactive)
Cc1cc(NC(=O)c2ccc(N)cc2)ccc1N=Nc1ccc2c(O)c(N=Nc3ccc(Cl)c(S(=O)(=O)O)c3)c(S(=O)(=O)O)cc2c1 | 99.3% (inactive)
CC[N+](CC)(CCOCCOCC[N+](CC)(CC)Cc1ccc([N+](=O)[O-])cc1)Cc1ccc([N+](=O)[O-])cc1 | 84.8% (inactive)
CCC(c1ccccc1)c1noc(CCN(CC)CC)n1 (configuration not stated) | 83% (inactive)
CC(=O)Nc1ccc2c(c1)Cc1c(F)c(F)c(F)c(F)c1-2 | 99.4% (inactive)
OC(Cc1cccnc1)c1ccccc1 (configuration not stated) | 94.3% (inactive)
C/C(=N/N=C(N)N)c1ccc(N)cc1 | 109% (inactive)
O=C(O)c1ccccc1C(=O)OC1CCCC2CCCC21 (configuration not stated) | 98.7% (inactive)
CN1CCCC1c1cccnc1 (configuration not stated) | 101% (inactive)
COc1c(O)cc2oc3cc(O)c(CC=C(C)C)c(O)c3c(=O)c2c1C/C=C(\C)CCC=C(C)C | 6.16% (active)
Nc1nc(SCc2ccccc2Cl)c(-c2ccccc2)c(SCc2ccccc2Cl)n1 | 90.9% (inactive)
CO[C@H]1/C=C/O[C@@]2(C)Oc3c(C)c(O)c4c(O)c(c(/C=N/N5C(C)CN(Cc6ccccc6)CC5C)c(O)c4c3C2=O)NC(=O)/C(C)=C\C=C\[C@H](C)[C@H](O)[C@@H](C)[C@@H](O)[C@@H](C)[C@H](OC(C)=O)[C@@H]1C (some centres not stated) | 217% (inactive)
CCOC(=O)C(C(C)=O)c1nc2sc3cc(Cl)ccc3n2c(=N)c1C#N (configuration not stated) | 44.9% (inactive)
COc1ccc(-c2nn(-c3cccc(Cl)c3)cc2C2CC(c3ccccc3)=NN2C(C)=O)cc1 (configuration not stated) | 93.9% (inactive)
CCS(=O)(=O)OCCCl | 89.8% (inactive)
O=C1Nc2ccc(F)cc2/C1=C/c1nc(-c2ccc(F)cc2)n2ccccc12 | 103% (inactive)

SMILES | growth
Cc1c(C(N)=O)sc2ncn(Cc3ccccc3)c(=O)c12 | 114% (inactive)
Nc1nc2ncc(CCNc3ccc(C(=O)NC(CCC(=O)O)C(=O)O)cc3)nc2c(=O)[nH]1 (configuration not stated) | 145% (inactive)
COc1cccc2c1C(=O)c1c(O)c3c(c(O)c1C2=O)C[C@@](O)(/C(C)=N/NC(=O)c1cccc([N+](=O)[O-])c1)C[C@@H]3OC1CC(N)C(O)C(C)O1 (some centres not stated) | -39% (active)
NC(=O)NN=C(C1CC1)C1CC1 | 82.8% (inactive)
C[n+]1ccc(Nc2ccc(NC(=O)c3ccc(Nc4cc[n+](C)c5ccc(N)cc45)cc3)cc2)cc1 | 97.5% (inactive)
COc1cc(OC)c2cc(C(=O)O)c(=O)oc2c1 | 74.9% (inactive)
CCOc1ccccc1C(=O)OCC(=O)Nc1cccc(S(=O)(=O)N(C)C)c1 | 105% (inactive)
S=C(Nc1ccc(C2=NCCN2)cc1)Nc1ccc(C2=NCCN2)cc1 | 93.6% (inactive)
S=c1[nH]nc2sc3ccccc3n12 | 92.7% (inactive)
Cn1c(N)c(N=O)c(=O)[nH]c1=O | 96.3% (inactive)
Cc1ccc(C(=O)Nc2ccc(Cl)cc2C(=O)NCc2ccccc2)cc1 | 51.4% (inactive)
O=[N+]([O-])c1ccc2c(c1)S(=O)c1cc([N+](=O)[O-])ccc1N2 | 93% (inactive)
Nc1ccc2c3c(cccc13)-c1ccccc1-2 | 32.4% (inactive)
CC(c1cc(Cl)ccc1O)c1cc(Cl)ccc1O | 52.1% (inactive)
Nc1ccc2c(c1)/C(=N/O)c1cc([N+](=O)[O-])ccc1-2 | 25.6% (inactive)
Nc1cc(Cl)c(S(N)(=O)=O)cc1S(N)(=O)=O | 158% (inactive)
O=C(CSc1nc2c(n1Nc1ccccc1)-c1ccccc1SC2)Nc1nc(-c2ccc(Cl)cc2)cs1 | 78.4% (inactive)
Cc1cc(O)c2c(c1)C[C@H]1[C@@H]3CC[C@H]4CC(=O)CC[C@]4(C)[C@H]3CC(=O)[C@]21C | 53.7% (inactive)

Tested on: SR leukemia
Assay: as above
Details: 10 µM unless noted

SMILES | growth
CCN(CC)CCOc1ccccc1-n1c(C)ccc1-c1ccccc1 | -29.4% (active)
COc1ccc(/C=C2\NC(=S)NC2=O)cc1 | 110% (inactive)
Nc1ccccc1-c1ccc([N+](=O)[O-])cc1 | 34.8% (inactive)
Cc1cc(NC(=O)c2ccc(N)cc2)ccc1N=Nc1ccc2c(O)c(N=Nc3ccc(Cl)c(S(=O)(=O)O)c3)c(S(=O)(=O)O)cc2c1 | 66.5% (inactive)
CC[N+](CC)(CCOCCOCC[N+](CC)(CC)Cc1ccc([N+](=O)[O-])cc1)Cc1ccc([N+](=O)[O-])cc1 | 107% (inactive)
CCC(c1ccccc1)c1noc(CCN(CC)CC)n1 (configuration not stated) | 69.2% (inactive)
CC(=O)Nc1ccc2c(c1)Cc1c(F)c(F)c(F)c(F)c1-2 | 52% (inactive)
OC(Cc1cccnc1)c1ccccc1 (configuration not stated) | 92.6% (inactive)
C/C(=N/N=C(N)N)c1ccc(N)cc1 | 49.3% (inactive)
O=C(O)c1ccccc1C(=O)OC1CCCC2CCCC21 (configuration not stated) | 104% (inactive)
CN1CCCC1c1cccnc1 (configuration not stated) | 85.7% (inactive)
COc1c(O)cc2oc3cc(O)c(CC=C(C)C)c(O)c3c(=O)c2c1C/C=C(\C)CCC=C(C)C | -18.2% (active)
Nc1nc(SCc2ccccc2Cl)c(-c2ccccc2)c(SCc2ccccc2Cl)n1 | 96.3% (inactive)
CO[C@H]1/C=C/O[C@@]2(C)Oc3c(C)c(O)c4c(O)c(c(/C=N/N5C(C)CN(Cc6ccccc6)CC5C)c(O)c4c3C2=O)NC(=O)/C(C)=C\C=C\[C@H](C)[C@H](O)[C@@H](C)[C@@H](O)[C@@H](C)[C@H](OC(C)=O)[C@@H]1C (some centres not stated) | 212% (inactive)
CCOC(=O)C(C(C)=O)c1nc2sc3cc(Cl)ccc3n2c(=N)c1C#N (configuration not stated) | 60.3% (inactive)
COc1ccc(-c2nn(-c3cccc(Cl)c3)cc2C2CC(c3ccccc3)=NN2C(C)=O)cc1 (configuration not stated) | 75.6% (inactive)
CCS(=O)(=O)OCCCl | 137% (inactive)
O=C1Nc2ccc(F)cc2/C1=C/c1nc(-c2ccc(F)cc2)n2ccccc12 | 52.9% (inactive)

SMILES | growth
Cc1c(C(N)=O)sc2ncn(Cc3ccccc3)c(=O)c12 | 92.8% (inactive)
Nc1nc2ncc(CCNc3ccc(C(=O)NC(CCC(=O)O)C(=O)O)cc3)nc2c(=O)[nH]1 (configuration not stated) | 133% (inactive)
NC(=O)NN=C(C1CC1)C1CC1 | 85.6% (inactive)
C[n+]1ccc(Nc2ccc(NC(=O)c3ccc(Nc4cc[n+](C)c5ccc(N)cc45)cc3)cc2)cc1 | 93.2% (inactive)
COc1cc(OC)c2cc(C(=O)O)c(=O)oc2c1 | 115% (inactive)
CCOc1ccccc1C(=O)OCC(=O)Nc1cccc(S(=O)(=O)N(C)C)c1 | 105% (inactive)
S=C(Nc1ccc(C2=NCCN2)cc1)Nc1ccc(C2=NCCN2)cc1 | 90.4% (inactive)
S=c1[nH]nc2sc3ccccc3n12 | 88.5% (inactive)
Cn1c(N)c(N=O)c(=O)[nH]c1=O | 97.6% (inactive)
Cc1ccc(C(=O)Nc2ccc(Cl)cc2C(=O)NCc2ccccc2)cc1 | 37.1% (inactive)
O=[N+]([O-])c1ccc2c(c1)S(=O)c1cc([N+](=O)[O-])ccc1N2 | 121% (inactive)
Nc1ccc2c3c(cccc13)-c1ccccc1-2 | 93.1% (inactive)
CC(c1cc(Cl)ccc1O)c1cc(Cl)ccc1O | 53.3% (inactive)
Nc1ccc2c(c1)/C(=N/O)c1cc([N+](=O)[O-])ccc1-2 | 9.6% (active)
Nc1cc(Cl)c(S(N)(=O)=O)cc1S(N)(=O)=O | 123% (inactive)
O=C(CSc1nc2c(n1Nc1ccccc1)-c1ccccc1SC2)Nc1nc(-c2ccc(Cl)cc2)cs1 | 27% (inactive)
Cc1cc(O)c2c(c1)C[C@H]1[C@@H]3CC[C@H]4CC(=O)CC[C@]4(C)[C@H]3CC(=O)[C@]21C | 59.2% (inactive)
